PubChem BioAssay AID1159580 (chemical genetic matrix, 2015)
Values joined by “and” are separate entries in the source; they are usually repeats but may differ in a detail not shown here. Identical values can stand only once. The campaign covered roughly 5,500 compounds. About 2,000 (36%) were called active. About 18% were inconclusive and are not listed. Rule as the data show it: active = normalized growth mostly below about 0.91 (no sharp cut-off); inconclusive = no clear call, values can overlap the other calls; inactive = mostly above about 0.92. Some of the results follow.

Assay: chemical genetic growth profiling, strain panel (AID 1159580);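 also: tested at 20 µM; growth read once vehicle control cultures reached saturation at 30 °C; 1 = growth at the plate median or of vehicle wells; lower values mean less growth of the strain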
Details: S. cerevisiae deletion strains, growth OD

Measured: normalized growth

CC[N+](C)(C)c1cccc(O)c1
inactive: locus YAL013W, strain DEP1, active compounds read low 0.992 and 1.06 | locus YAL021C, strain ccr4, active compounds read low 1.02 | locus YAL026C, strain drs2, active compounds read low 0.993 | locus YAL030W, strain snc1, active compounds read low 1.01 | locus YAL040C, strain CLN3, active compounds read low 0.997 | locus YBL061C, strain skt5, active compounds read low 1 | locus YBR009C, strain hhf1, active compounds read low 0.964 | locus YBR021W, strain FUR4, active compounds read low 0.996 | locus YBR023C, strain chs3, active compounds read low 1.02 | locus YBR171W, strain sec66, active compounds read low 1 | locus YBR229C, strain ROT2, active compounds read low 0.983 | locus YBR231C, strain swc5, active compounds read low 1.03 | locus YBR279W, strain paf1, active compounds read low 1.01 | locus YCL011C, strain gbp2, active compounds read low 1.02 | locus YCL016C, strain dcc1, active compounds read low 1.02 | locus YCL029C, strain bik1, active compounds read low 0.966 | locus YCL061C, strain MRC1 (second series), active compounds read low 1 | locus YCL061C, strain MRC1, active compounds read low 1.02 | locus YCL069W, strain vba3, active compounds read low 1.01 | locus YCR088W, strain abp1, active compounds read low 1.01 | locus YDL005C, strain med2, active compounds read low 1.02 | locus YDL035C, strain GPR1, active compounds read low 1.01 | locus YDL040C, strain nat1, active compounds read low 1.01 | locus YDL074C, strain BRE1, active compounds read low 0.984 | locus YDL101C, strain DUN1, active compounds read low 0.979 | locus YDL134C, strain PPH21, active compounds read low 0.984 | locus YDL185W, strain tfp1, active compounds read low 0.972 | locus YDL192W, strain arf1, active compounds read low 0.992 | locus YDR001C, strain nth1, active compounds read low 1 | locus YDR069C, strain doa4, active compounds read low 1.02 | locus YDR101C, strain arx1, active compounds read low 0.966 | locus YDR137W, strain rgp1, active compounds read low 1.04 | locus YDR150W, strain NUM1, active compounds read low 0.996 and 1 | locus YDR159W, strain sac3, active compounds read low 0.993 | locus YDR162C, strain NBP2, active compounds read low 0.999 | locus YDR195W, strain ref2 1.01 | locus YDR297W, strain sur2, active compounds read low 1.01 | locus YDR318W, strain mcm21, active compounds read low 0.971 | locus YDR334W, strain swr1, active compounds read low 1.01 | locus YDR335W, strain msn5, active compounds read low 1.01 | locus YDR363W, strain ESC2, active compounds read low 1.01 | locus YDR388W, active compounds read low 0.978 | locus YDR392W, strain spt3, active compounds read low 0.92 | locus YDR502C, strain sam2, active compounds read low 0.975 | locus YEL003W, strain gim4, active compounds read low 0.995 | locus YEL037C, strain rad23, active compounds read low 0.999 | locus YEL061C, strain CIN8 (second series), active compounds read low 1.01 | locus YEL061C, strain CIN8, active compounds read low 0.994 | locus YER002W, strain NOP16, active compounds read low 0.998 | locus YER015W, strain faa2, active compounds read low 0.999 | locus YER016W, strain bim1, active compounds read low 1.01 | locus YER110C, active compounds read low 0.97 | locus YER111C, strain swi4, active compounds read low 0.998 | locus YER155C, strain BEM2 (second series), active compounds read low 1.02 | locus YER155C, strain BEM2, active compounds read low 0.949 | locus YER167W, strain BCK2, active compounds read low 0.995 | locus YFR010W, strain ubp6, active compounds read low 1 | locus YGL078C, strain dbp3, active compounds read low 0.982 | locus YGL086W, strain mad1, active compounds read low 1 | locus YGL167C, strain pmr1, active compounds read low 1.01 | locus YGL173C, strain kem1, active compounds read low 1.02 | locus YGL227W, strain vid30, active compounds read low 1.02 | locus YGL240W, strain doc1, active compounds read low 1.03 | locus YGL248W, strain PDE1, active compounds read low 0.997 | locus YGL253W, strain hxk2, active compounds read low 1.02 | locus YGR078C, strain PAC10, active compounds read low 0.995 and 0.986 | locus YGR135W, strain pre9, active compounds read low 0.973 | locus YGR229C, strain SMI1, active compounds read low 1.01 | locus YGR252W, strain gcn5, active compounds read low 1.06 | locus YHR013C, strain ard1, active compounds read low 1.06 | locus YHR027C, strain rpn1, active compounds read low 1.01 | locus YHR030C, strain SLT2, active compounds read low 0.988 and 1.01 | locus YHR079C, strain IRE1 (second series), active compounds read low 0.982 | locus YHR079C, strain IRE1, active compounds read low 0.99 | locus YHR094C, strain hxt1, active compounds read low 0.976 | locus YHR129C, strain ARP1, active compounds read low 0.987 | locus YHR142W, strain chs7, active compounds read low 1 | locus YHR200W, strain rpn10, active compounds read low 0.968 | locus YIL066C, strain RNR3, active compounds read low 0.985 | locus YIL073C, strain SPO22, active compounds read low 0.982 | locus YIL125W, strain kgd1, active compounds read low 0.997 | locus YIR030C, strain dcg1, active compounds read low 0.974 | locus YJL092W, strain hpr5, active compounds read low 1.01 | locus YJL095W, strain BCK1 (second series), active compounds read low 1.01 | locus YJL095W, strain BCK1, active compounds read low 0.973 and 1.02 | locus YJL115W, strain asf1, active compounds read low 1.01 | locus YJL129C, strain trk1, active compounds read low 1.02 | locus YJL134W, strain LCB3, active compounds read low 0.991 | locus YJL154C, strain vps35, active compounds read low 1 | locus YJL164C, strain tpk1, active compounds read low 0.996 | locus YJL166W, strain qcr8, active compounds read low 1.04 | locus YJL168C, strain set2, active compounds read low 0.979 | locus YJL187C, strain SWE1 (second series), active compounds read low 0.977 | locus YJL187C, strain SWE1, active compounds read low 1.01 | locus YJR043C, strain POL32, active compounds read low 0.984 | locus YJR066W, strain TOR1, active compounds read low 0.931
